Article PMC4336329 (PLoS ONE, 2015)
Out of some 310,000 compounds screened, about 14,000 (4.5%) showed an effect of 50% or more. Effects have a minus sign here. Shown is part of a subset that was picked to be rich in strong results.

Target: human ether-à-go-go-related gene (hERG) potassium channel (human, UniProt Q12809)
Assay: primary screen, population patch clamp on CHO cells stably expressing hERG; higher = less effect of the substance
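Also: peak tail current of the secondary pulse compared with the same well before compound.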

human ether-à-go-go-related gene (hERG) potassium channel, sequence (Q12809 whole entry, looked up): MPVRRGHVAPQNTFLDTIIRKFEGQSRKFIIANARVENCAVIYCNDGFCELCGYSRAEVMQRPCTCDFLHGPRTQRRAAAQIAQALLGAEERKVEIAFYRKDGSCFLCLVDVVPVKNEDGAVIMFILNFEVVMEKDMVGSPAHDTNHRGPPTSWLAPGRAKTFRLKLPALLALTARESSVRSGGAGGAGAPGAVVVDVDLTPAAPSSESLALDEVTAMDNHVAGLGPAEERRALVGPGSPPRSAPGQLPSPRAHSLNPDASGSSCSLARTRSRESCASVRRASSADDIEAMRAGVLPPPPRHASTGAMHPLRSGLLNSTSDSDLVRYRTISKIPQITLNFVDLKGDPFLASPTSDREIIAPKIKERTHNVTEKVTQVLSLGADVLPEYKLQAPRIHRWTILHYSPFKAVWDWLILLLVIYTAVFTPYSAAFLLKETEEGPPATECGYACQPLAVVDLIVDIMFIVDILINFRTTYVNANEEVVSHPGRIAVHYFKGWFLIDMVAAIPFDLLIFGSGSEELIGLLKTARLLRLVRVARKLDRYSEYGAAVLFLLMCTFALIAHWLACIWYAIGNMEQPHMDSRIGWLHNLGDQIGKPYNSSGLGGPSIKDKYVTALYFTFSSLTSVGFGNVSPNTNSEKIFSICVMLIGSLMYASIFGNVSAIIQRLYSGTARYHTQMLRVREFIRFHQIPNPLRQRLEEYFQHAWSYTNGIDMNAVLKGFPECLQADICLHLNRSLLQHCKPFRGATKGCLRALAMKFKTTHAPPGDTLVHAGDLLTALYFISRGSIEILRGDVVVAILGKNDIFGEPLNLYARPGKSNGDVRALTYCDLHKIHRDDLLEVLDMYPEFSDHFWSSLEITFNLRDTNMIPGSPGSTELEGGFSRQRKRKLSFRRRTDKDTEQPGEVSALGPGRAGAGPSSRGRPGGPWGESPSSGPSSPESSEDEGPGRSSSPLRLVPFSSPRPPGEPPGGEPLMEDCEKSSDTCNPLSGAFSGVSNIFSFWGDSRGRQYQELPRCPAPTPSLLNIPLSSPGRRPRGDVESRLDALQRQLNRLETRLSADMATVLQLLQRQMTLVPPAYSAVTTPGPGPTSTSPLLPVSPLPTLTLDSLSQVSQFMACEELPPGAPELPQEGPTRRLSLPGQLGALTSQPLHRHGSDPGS

SMILES | hERG current change (%, negative = inhibition) at 10uM [%]
COc1ccc(CCn2c(=N)c(C(=O)NC3CCCC3)cc3c(=O)n4cccc(C)c4nc32)cc1 | -77.8
CCOC(=O)N1CCN(CC(=O)Nc2c(C(=O)OC)[nH]c3ccccc23)CC1 | -10.2
Cc1ccnc(NS(=O)(=O)c2ccc(NC(=O)Cc3ccc(Cl)cc3)cc2)n1 | 14.3
CC(/C=N/NC(=O)c1ccncc1)=C\c1ccccc1 | 9.78
O=C(Nc1ccn(Cc2c(F)c(F)cc(F)c2F)n1)c1ccc(COc2cc(Cl)ccc2Cl)o1 | 6.83
Cc1ccc(CN2CCSCC2)c(C)c1 | 16.9
CCC1=C(c2ccc(C)cc2)S(=O)(=O)N=C1N1CCC(C(=O)NCCCN2CCCCC2)CC1 | 20.5
O=C(CSc1nnc(-c2cccnc2)n1Cc1ccco1)c1ccc(Br)cc1 | -63.8
COc1cccc(-c2cccc(NC(=O)C3CCN(Cc4ccon4)CC3)c2)c1 | -27.8
COc1ccc(C(=O)N2CCC(C(=O)N3CCN(c4ccc(OC)cc4)CC3)CC2)cc1 | -43.5
CCOC(=O)c1c(C)[nH]c(C(=O)Nc2ccc(C)c(Cl)c2)c1C | 10.8
Cc1ccc(N2CC(C(=O)N3CCC(C(=O)Nc4nnc(C(C)C)s4)CC3)CC2=O)cc1 (stereo not shown) | 10.7
COc1ccc(NC(=O)c2ccc(S(=O)(=O)N3CCOCC3)o2)cc1 | 0.458
CCN(CC)CCCC(C)NC(=O)c1cccc(S(=O)(=O)N2CCc3ccccc32)c1.Cl (stereo not shown) | -58.5
Cn1c(=O)n(Cc2ccco2)c(=N)c2c3c(sc21)CCCC3 | -31.4
CCOC(=O)N1CCN(C(=O)C2CCN(C(=O)c3cc4sccc4n3CC)CC2)CC1 | -28.8
Cc1noc(C)c1CSCC(=O)Nc1cc(S(C)(=O)=O)ccc1Cl | 0.564
O=C(COC(=O)Cc1ccccc1)Nc1cc(S(=O)(=O)N2CCCCC2)ccc1Cl | -81.8
Cc1ccc(S(=O)(=O)c2nc(-c3ccccc3)oc2NCCN2CCOCC2)cc1 | 3.12
CC(C)(C)NS(=O)(=O)c1cccc(S(=O)(=O)c2cccc(S(=O)(=O)NC(C)(C)C)c2)c1 | -35.3
COc1ccccc1C1(CCN=Cc2ccc(N(C)C)cc2)CCOC(C)(C)C1 (stereo not shown) | -2.03
Cc1cc(C)cc(NC(=O)COC(=O)Cn2cnc3c2c(=O)n(C)c(=O)n3C)c1 | -41.1

SMILES | hERG current change (%, negative = inhibition) at 10uM [%]
CC12CCC(=O)N1C(C(=O)N1CCN(S(=O)(=O)c3ccc(F)c(F)c3)CC1)CS2 (stereo not shown) | -53.7
O=C(CCN1CCN(Cc2ccccc2)CC1)Nc1ccccc1Cl | -46.2
C#Cc1ccc([C@H]2C=C(C(=O)O)O[C@@H](OCc3ccc(CO)cc3)C2)cc1 | 9.26
CCCNC(=O)c1[nH]c(C)c(C(C)=O)c1C | 19.3
CCC(N=c1cc(-c2ccc(OC)c(OC)c2)oc2ccc(C)cc12)C(=O)O (stereo not shown) | -20.7
CCCCOC(=O)c1ccc(NC(=O)C(=O)NCc2ccncc2)cc1 | -8.29
COc1ccc(C2=NN(C(C#N)c3ccc(OC)c(OC)c3)C(c3ccccc3)C2)cc1 (stereo not shown) | 23.8
CC1CN(c2ccc([N+](=O)[O-])c3cccnc23)CC(C)N1 (stereo not shown) | -33.4
O=C(c1ccc(Cl)c(S(=O)(=O)Nc2ccc(F)cc2)c1)N1CCN(c2ccccn2)CC1 | -33.9
O=C(O)CN(Cc1ccccc1)S(=O)(=O)c1ccc(F)cc1 | 2.09
O=c1c2c(-c3ccc([N+](=O)[O-])cc3)csc2nc2n1CCC2 | -77.6
COc1ccccc1N1CCN(C(=O)CCNC(=O)Cn2ccc3ccccc3c2=O)CC1 | 2.62
CN1CCN(CC(O)Cn2c3ccccc3c3ccccc32)CC1.O=C(O)C(=O)O (stereo not shown) | 3.46
C/C(=N\NC(=O)CCC(=O)O)c1c(-c2ccccc2)c2cc(Br)ccc2[nH]c1=O | 6.72
CC1CCCCC1NC(=O)C1CCN(c2c3c(nc4ncnn24)CCC3)CC1 (stereo not shown) | 4.49
CC(=O)c1cccc(NC(=S)NC(=O)c2cccc(Cl)c2)c1 | -3.58
CCCn1cnc2c(=S)nc(N)[nH]c21 | 16.3
CCCCSc1nnc(-c2ccccc2)c2ccccc12 | -37.3
CCc1nn2c(N3CCOCC3)cc(C)nc2c1-c1ccc(F)cc1 | 0.767
Cc1ccccc1CN1CCC(C(=O)Nc2ccc(Oc3cccnc3)cc2)CC1 | -48.6
NC(=O)C1CCN(S(=O)(=O)Cc2ccccc2Cl)CC1 | 14.8
CN1CCC(OC(=O)c2ccccc2Cl)CC1.Cl | 0.522

SMILES | hERG current change (%, negative = inhibition) at 10uM [%]
COC(=O)N/N=C/c1cc(Cl)cc(Cl)c1OCc1ccc(F)cc1 | 3.82
Cl.O=C(CNCCO)N1CCc2ccccc21 | -5.27
CCOC(=O)c1cc2c(=O)n3ccccc3nc2n(CCCOC)c1=NC(C)=O | -27.5
O=c1[nH]c(-c2ccccn2)nc2ccccc12 | -3.46
COc1ccc(CNC(=O)CSc2n[nH]c(N)n2)cc1OC | -77.5
COc1cc(C(=O)OCCCN(C)C)cc(OC)c1OC.Cl | 4.69
O=C(COc1ccc2ccccc2c1)N1CCN(c2ccccc2)CC1 | 11.7
COc1cccc(C(=O)N2CCOCC2)c1 | 20.2
CCOc1ccccc1NC(=O)NC1CC2CCCC(C1)N2Cc1nnnn1CCc1ccccc1 (stereo not shown) | -5.67
CCOC(=O)CCN(c1ccccc1)S(=O)(=O)c1ccc(-c2ccc(=O)[nH]n2)s1 | -29.3
O=C(CSc1nccn1Cc1ccccc1)Nc1ccccc1 | 12.4
COc1ccc(S(=O)(=O)N2CCN(CC(=O)Nc3cccc(F)c3)CC2)cc1 | -54.1
CCn1cc(C(=O)NCCCN2CC(C)CC(C)C2)c(=O)c2cc(S(=O)(=O)N(C)C3CCCCC3)ccc21 (stereo not shown) | -84.3
COc1ccc(NC(=O)N2CCN(c3cccc(C(F)(F)F)c3)CC2)cc1 | -1.89
CC(=O)N1CCN(c2ccc(NC(=O)c3ccc(Br)o3)cc2Cl)CC1 | -55.3
CCOc1cccc(CN2CCC(N3CCC(C(=O)NCC4CCCO4)CC3)CC2)c1 (stereo not shown) | -10.5
COc1cc(OC)c(NC(=O)CCNC(=O)Cn2cnc3ccccc3c2=O)cc1Cl | -0.133
COc1ccc(OC)c(S(=O)(=O)N2Cc3ccccc3CC2C(=O)Nc2nccs2)c1 (stereo not shown) | 22.2
CC(=O)Nc1ccc(C(=O)OCCC(C)C)cc1 | -17.4
CC1CCCC(C)N1c1ccc(S(=O)(=O)N2CCOCC2)cc1Cl (stereo not shown) | 11.5
CN(c1ccccc1)S(=O)(=O)c1cccc(C(=O)NCc2ccccc2CN2CCCC2)c1 | -74.6
O=C(c1ccco1)N1CCN(Cc2cccc(F)c2)CC1 | -0.928

SMILES | hERG current change (%, negative = inhibition) at 10uM [%]
Cc1[nH]n(-c2ccccc2)c(=O)c1C=NCC1CCCO1 (stereo not shown) | 13.8
CC1CC(C)CN(CCCNC(=O)c2cc3c(s2)-c2ccccc2OC3)C1 (stereo not shown) | -70.2
Cc1ccc(OCC(O)CNC2CCCC2)c(C)c1.Cl (stereo not shown) | 7.48
CCn1ccnc1CN1CCc2c([nH]c3ccccc23)C1C1CCCCC1 (stereo not shown) | -19.4
O=C(C[n+]1ccc2c(c1)nnn2-c1ccccc1)c1ccc(Cl)cc1.[Br-] | -69
COc1ccc(NC(=S)N2CCC(C(=O)c3ccc(C)cc3)CC2)c(OC)c1 | 24.7
CN(C)CCN(C(=O)c1ccc2c(c1)OCCO2)c1nc2c(Cl)cccc2s1.Cl | -59.3
Cc1c(Cl)cccc1-n1c(SCC(=O)N(C)Cc2ccccc2)nnc1-c1ccncc1 | -49.5
Cc1cccn2c(=O)c3cc(C(=O)NC(C)c4ccccc4)c(=N)n(CCCn4ccnc4)c3nc12 (stereo not shown) | -68.1
C=C[C@@]12CN(C)[C@H]3[C@H]1[C@@]1(C(=O)Nc4ccccc41)C1CC2[C@@H]3CO1 | 13
Cc1c(NS(=O)(=O)c2cccc(C(=O)Nc3ccccc3)c2)c(=O)n(-c2ccccc2)n1C | -11
Clc1ccccc1/C=C/C=N/Nc1nc(N2CCOCC2)nc(N2CCOCC2)n1 | -58.4
CC(=O)NC(CC(=O)N1CCN(C(C)=O)CC1)c1ccccc1 (stereo not shown) | 27
Cc1ccc(NC(=O)CCCCCN2C(=O)[C@@H]3Cc4ccccc4CN3C2=O)c(C)c1 | 2.68
O=C(c1ccc(OC2CCN(Cc3ccc(C(F)(F)F)cc3)CC2)cc1)N1CCCCC1 | -57.2
O=C(Nc1ccccc1N1CCN(C(=O)c2ccccc2)CC1)c1ccc(Cl)cc1 | -73.2
CCC1C=C(c2ccccc2)C=CN=C1N(CC)CC (stereo not shown) | -61.6
CCOC(=O)C1(Cc2cccc(OC)c2)CCN(Cc2ccc3c(c2)OCCO3)CC1 | -38
CC(NC(=O)CN(C)Cc1ccc(Br)cc1)c1ccccc1 (stereo not shown) | -19.3
